# This is a sample that favours compounds with a hit; in the whole collection about 3% have one here.
# PAFAH1B2 FP inh – blocks human PAF acetylhydrolase 1b catalytic subunit 2. 1.2% of 340,000 active. recombinant PAFAH1B2, FP-rhodamine activity probe, fluorescence polarization. inhibition, % at 3.39 µM;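 active = inhibition above the mean of all tested compounds plus 3 SD, cut at about 24% in these data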;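 also: 0% = enzyme with DMSO and 100% = wells lacking PAFAH1B2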
# PAFAH1B3 FP inh – inhibitors of human PAFAH1B3; Q15102; recombinant PAFAH1B3, FP-rhodamine probe, fluorescence polarization; inhibition, % at 3.39 µM; 0.28% of 340,000 active; AID 492972;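 active = inhibition above the screen-wide average of all tested compounds plus 3 SD, cut at about 25% in these data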;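 also: 0% = enzyme with DMSO only and 100% = wells lacking PAFAH1B3 protein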
# pPAFAH FP inh – pPAFAH (human) enzyme inhibition; recombinant pPAFAH, FP-rhodamine probe fluorescence polarization; 1.5% of 330,000 active; inhibition, % at 3.39 µM; Q13093;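 active = inhibition above the mean inhibition across the screen plus 3 SD, cut at about 25% in these data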;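 also: inhibitors block binding of the rhodamine activity-based probe so polarization drops; 0% = enzyme with DMSO and 100% = wells lacking pPAFAH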
# PAFAH2 inh – inhibitors of human PAFAH2 | Q99487 | recombinant PAFAH2, FP-rhodamine activity probe, fluorescence polarization | inhibition, % at 3.39 µM | 0.99% of 340,000 active | AID 492956;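 active = inhibition above the mean over all tested compounds plus 3 SD, cut at about 30% in these data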;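 also: inhibitors block probe labeling of enzyme so polarization drops; 0% = enzyme with DMSO and 100% = wells lacking PAFAH2 protein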
# Fh CTSL1 inh – blocks F. hepatica cathepsin L1 in PFM18AAP counter-screen. recombinant F. hepatica cathepsin L1, Z-Leu-Arg-MCA fluorescence. inhibition, % at 5.96 µM. 0.49% of 300,000 active;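 active = inhibition above the mean of all tested compounds plus 3 SD, set per screening campaign, cut at about 17% in these data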;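 also: 0% = plate median of test compound wells and 100% = 1 µM Z-Phe-Ala-diazomethylketone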
# PP5 inh – PP5 (human) phosphatase inhibition; purified PP5c, OMFP substrate fluorescence; inhibition, % at 6.7 µM; 0.18% of 320,000 active; AID 1987;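 active = inhibition above the campaign's mean inhibition across all tested compounds plus 3 SD, cut at about 9.5% in these data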;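 also: 0% = DMSO only and 100% = 100 µM cantharidin control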
# Target sequence (P53041 whole entry, looked up): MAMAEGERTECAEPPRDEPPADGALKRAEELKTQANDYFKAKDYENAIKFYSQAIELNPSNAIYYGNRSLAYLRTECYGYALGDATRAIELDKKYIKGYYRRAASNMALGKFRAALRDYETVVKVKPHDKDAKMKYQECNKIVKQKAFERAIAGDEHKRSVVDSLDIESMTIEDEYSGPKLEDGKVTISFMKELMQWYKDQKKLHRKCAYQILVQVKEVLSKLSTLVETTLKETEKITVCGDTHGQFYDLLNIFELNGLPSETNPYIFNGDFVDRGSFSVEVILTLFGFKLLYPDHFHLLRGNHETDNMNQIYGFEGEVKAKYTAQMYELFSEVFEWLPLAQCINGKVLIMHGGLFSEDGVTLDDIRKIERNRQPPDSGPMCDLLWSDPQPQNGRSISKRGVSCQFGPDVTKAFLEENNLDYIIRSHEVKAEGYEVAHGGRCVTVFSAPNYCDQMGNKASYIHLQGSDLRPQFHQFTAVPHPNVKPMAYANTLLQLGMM
# The depositor's hits bear a star; / = no result shown.
SMILES,PAFAH1B2 FP inh,PAFAH1B3 FP inh,pPAFAH FP inh,PAFAH2 inh,Fh CTSL1 inh,PP5 inh
Cc1ccc(S(=O)(=O)Nc2cccc(Cl)c2)cc1NC(=O)C1CC1,2,14,34*,9,/,/
O=C(OCC(=O)C12CC3CC(CC(C3)C1)C2)c1ccc(O)cc1,26*,1,3,84*,/,/
COc1c(O)cc2oc(-c3ccc(O)cc3)cc(=O)c2c1O,6,4,8,5,-7,1
Cc1ccc(CCNC(=O)C2CCCN(S(=O)(=O)c3c(C)noc3/C=C/N(C)C)C2)cc1 (configuration not stated),36*,3,11,7,3,-1
O=C(OCCc1ccccc1)c1cc(O)c(O)c(O)c1,55*,12,15,17,1,-1
O=C(CSc1ccc(Cl)cc1)NCc1ccncc1,29*,4,5,-6,2,0
Cc1cccc2c(N=NC(=O)c3ccc(NS(=O)(=O)c4cccs4)cc3)c(O)[nH]c12,39*,24,28*,21,/,2
Cc1cccc2c(N=O)c(O)[nH]c12,30*,53*,31*,25,-14,0
Nc1c(S(=O)(=O)c2cccc(Cl)c2)c2nc3ccccc3nc2n1/N=C/c1ccc(O)c(O)c1,/,/,71*,/,0,8
Nc1ccc(Br)c2c1C(=O)c1ccccc1C2=O,/,/,25*,/,6,6
Nc1ncc(S(=O)(=O)c2ccc([N+](=O)[O-])cc2)s1,14,2,/,4,/,/
CCN1CCN(CCCNC(=O)c2ccc(NC(=O)C3=C(C)OCCS3)cc2)CC1,4,5,2,9,0,1
COc1ccc(C(=O)OCC(=O)NC(=O)NC2CCCC2)c(OC)c1,1,5,3,25,1,2
CCCS(=O)(=O)N1CCCC(C(=O)Nc2ccc3c(c2)CCC3)C1 (configuration not stated),-3,16,4,2,0,-1
COc1ccccc1C(=O)NC(=O)CSc1ccc(C)c(C)c1,9,1,3,8,/,/
O=[N+]([O-])c1ccccc1S(=O)(=O)Nc1cccc(-c2ccc(N3CCOCC3)nn2)c1,3,3,14,3,14,5
CC(NC(=O)COC(=O)c1ccc(N(C)C)cc1)c1ccccc1 (configuration not stated),7,3,33*,79*,0,1
CCCCOc1ccc(CNC(=O)NS(=O)(=O)c2ccc(OCC(C)C)cc2)cc1,59*,3,2,-1,4,0
Cc1ccc(C)c(-n2ccnc2SCC(=O)c2c(N)n(C3CC3)c(=O)[nH]c2=O)c1,0,2,4,3,/,4
O=C(O)c1cc([N+](=O)[O-])ccc1NCc1ccccc1,13,3,3,3,-2,-2
COC(=O)c1ccccc1NCc1cc(=O)oc2cc(O)c(O)cc12,44*,17,82*,31*,7,-1
CN(C)CCN(C(=O)CCS(=O)(=O)c1ccccc1)c1nc2c(F)cccc2s1,1,-4,-2,2,4,1
O=C(OCc1ccc(Br)cc1F)c1cc2ccccc2oc1=O,6,2,2,8,-2,2
CC1CCN(S(=O)(=O)c2cccc(C(=O)N(C)C3CCS(=O)(=O)C3)c2)CC1 (configuration not stated),33*,7,2,-5,1,-2
Cc1ccc(-n2c(C)nc3ccsc3c2=O)cc1,1,7,-7,-5,-3,2
SMILES,PAFAH1B2 FP inh,PAFAH1B3 FP inh,pPAFAH FP inh,PAFAH2 inh,Fh CTSL1 inh,PP5 inh
O=C(CNC(=O)c1ccccc1F)N/N=C\C=C\c1ccccc1,-1,3,-2,-24,6,0
Cc1ccc(SCC(=O)OCC(=O)N(C)CC(=O)Nc2ccc(F)cc2)cc1,44*,3,27*,-11,-5,3
COC(=O)N/N=C/c1ccc(-c2cccc(Cl)c2)o1,0,-4,3,-2,0,1
CN(C(=O)COC(=O)c1cc(-c2ccccc2Cl)nc2ccccc12)C1CCS(=O)(=O)C1 (configuration not stated),0,4,27*,-1,-9,-3
CC(=O)N1CCCc2cc(S(=O)(=O)N3CCCC(C(=O)Nc4cccc(C)c4)C3)ccc21 (configuration not stated),0,10,33*,0,0,-2
COCc1c(C(=O)OCc2nc(N)nc(Nc3ccccc3C)n2)oc2ccccc12,2,-6,-3,3,17*,1
Cc1cccc(-n2c(-c3ccncc3)n[nH]c2=S)c1C,4,8,30*,-5,0,0
O=C(O)CCc1ccc(-c2ccccc2)n1Cc1ccco1,13,0,16,8,-1,-1
O=C(COc1ccc2c(c1)OCO2)Nc1cccc(F)c1,2,14,0,10,-3,3
CCCn1c(C)c(C(=O)OCC)c(O)c(-c2ccccc2)c1=O,/,/,-6,/,1,8
CCOC(=O)c1c(C)[nH]c(C(=O)COC(=O)C23CC4CC(CC(Cl)(C4)C2)C3)c1C,11,2,0,-14,1,1
O=C(COC(=O)CCC1CCCC1)NCc1ccc(Cl)cc1,4,1,30*,12,-6,1
COC(=O)CCCC1=CC2=C(c3ccccc3)C(=O)C(C)(OC(=O)C3CCCC3)C(=O)C2=CN1CCc1c[nH]c2ccccc12 (configuration not stated),3,-3,3,8,2,0
CC(C)(C)OC(=O)C[C@H]1C/C=C\C[C@@H](CC(=O)NCCO)C(=O)NC[C@@H](c2ccccc2)OC1=O,11,12,4,1,/,/
O=[N+]([O-])c1cc(Cl)ccc1N1CCCC1,6,6,1,-2,-1,-1
O=C(OCC(=O)N1N=C(c2ccc(Cl)cc2)CC1c1ccco1)c1cccnc1 (configuration not stated),2,-1,21,8,/,/
C(=C\c1ccco1)/c1ccc2ccccc2n1,/,/,26*,/,-3,0
O=C(COC(=O)Cc1ccc(Br)cc1)NC12CC3CC(CC(C3)C1)C2,38*,14,26*,4,-4,3
CC1=C(C#N)c2nc(N)c(C#N)c(C)c2/C1=C\c1ccc(OCC(=O)O)c(Cl)c1,2,8,32*,18,3,2
Cc1cccc(N2CCN(C(=O)C3CCC(=O)N(Cc4ccccc4F)C3)CC2)c1C (configuration not stated),4,11,3,0,16,0
CSCCC(NC(=O)c1ccccc1Br)C(=O)NCC(c1ccco1)N1CCCCC1 (configuration not stated),-1,-3,-4,6,21*,1
COc1cc2ccccc2cc1C(=O)OCc1nc2ccsc2c(=O)[nH]1,0,5,-1,1,/,1
